HEK293 tox: kills HEK 293 cells; HEK 293 viability, ATP luminescence (CellTiter-Glo), 48-72 h; Potency, µM (doses to about 115 µM), inactives show top-dose activity change, negative = cytotoxicity, most hits filed as inhibitors; 94,000 tested, 6.6% active; AID 1345083; further: on the % scale 0 is the no-effect control and ±100 the full control effect; nearly all actives have a fitted effect of over 60% in size
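Cells seeded first (HEK 293, 250 cells/well), then compound added by pintool. Incubation ran 48 or 72 hr at 37 degree Celsius. CellTiter-Glo was added and luminescence imaged after 10 min at room temperature.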
hNpr1 antagonist: human Npr1 receptor antagonism; P16066; HEK293 hNpr1 GloSensor cGMP, ANP-stimulated luminescence; Potency, µM (titrated, usually from 46.3 µM), without a hit: at the highest dose activity change, negative = inhibition, actives largely listed as inhibitors; 76,000 tested, 1.6% active; AID 1347048; calls by dose curve; further: on the % scale 0 is the no-effect control and ±100 the full control effect; nearly all actives have a fitted effect of over 60% in size
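HEK293 cells stably expressing human Npr1 and cGMP GloSensor pGS-40F, loaded 2 h with 2% GloSensor reagent, given compound 30 min at room temperature. Luminescence read before and 20 min after 0.1 nM hNppA.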
GPT2 inhibitor: GPT2 alanine aminotransferase inhibition; Recombinant GPT2, coupled pyruvate oxidase/HRP Amplex Red fluorescence; Potency, µM (series often up to 57.7 µM), without a hit: at the top dose activity change, negative = inhibition, actives largely listed as inhibitors; 100,000 tested, 0.25% active; further: on the % scale 0 is the no-effect control and ±100 the full control effect; nearly all actives have a fitted effect of over 60% in size
Target sequence (Q8TD30 whole entry, looked up): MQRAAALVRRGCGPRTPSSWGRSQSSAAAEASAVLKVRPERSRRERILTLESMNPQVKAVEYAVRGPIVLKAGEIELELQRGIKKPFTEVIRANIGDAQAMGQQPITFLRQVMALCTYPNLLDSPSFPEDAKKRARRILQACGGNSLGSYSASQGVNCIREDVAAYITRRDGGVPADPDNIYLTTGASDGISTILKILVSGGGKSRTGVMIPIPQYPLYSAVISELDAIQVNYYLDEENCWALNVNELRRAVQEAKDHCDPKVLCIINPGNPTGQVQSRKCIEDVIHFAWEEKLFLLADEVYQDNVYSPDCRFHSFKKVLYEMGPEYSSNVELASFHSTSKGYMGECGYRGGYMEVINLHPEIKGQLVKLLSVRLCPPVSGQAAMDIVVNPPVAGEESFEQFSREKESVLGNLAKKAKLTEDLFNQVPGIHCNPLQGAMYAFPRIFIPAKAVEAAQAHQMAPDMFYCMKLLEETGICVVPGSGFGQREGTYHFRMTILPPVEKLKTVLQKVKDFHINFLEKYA
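Inhibition is scored from Amplex Red fluorescence generated when pyruvate oxidase and HRP act on pyruvate released by GPT2. Reactions contain 10ng/uL enzyme, 250uM a-KG and 2mM L-alanine and run 30 min at room temperature.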
FLuc inh-1: Photinus pyralis luciferase inhibition; P08659; purified P. pyralis luciferase, luminescence, biochemical; Potency, µM (titrated, usually from 115 µM), most hits filed as inhibitors; 76,000 tested, 2.5% active; AID 1347043; further: on the % scale 0 is the no-effect control and ±100 the full control effect; nearly all actives have a fitted effect of over 65% in size
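FLuc 10nM, D-luciferin 10uM, ATP 10uM, Mg acetate 10mM, Tris acetate pH 7.5, Tween/BSA; cpd qHTS; enzyme added last; CCD luminescence.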
3T3 cytotox: NIH 3T3 cell cytotoxicity; Potency, µM (series often up to 96.7 µM), for inactives: at the top dose activity change, negative = cytotoxicity, actives largely listed as inhibitors; NIH 3T3 viability, CellTiter-Glo ATP luminescence, 48-72 h; 94,000 tested, 4.3% active; AID 1345082; further: on the % scale 0 is the no-effect control and ±100 the full control effect; nearly all actives have a fitted effect of over 55% in size
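ATP-dependent luminescence (CellTiter-Glo) served as the viability signal for NIH 3T3 cells treated with compound for 48 or 72 hr at 37 °C.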
FLuc SDR -ATP: binders stabilizing firefly luciferase, without ATP. shares compounds with FLuc inh-1. Potency, µM (series often up to 32.7 µM), without a hit: at the highest dose activation (signal gain), hits mostly activators. Purified FLuc-C-HiBiT, Nano-Glo HiBiT luminescence, no ATP. 1,300 tested, 7.8% active. AID 1963318; further: nearly all actives have a fitted effect of over 55% in size
FLuc SDR ATP: binders stabilizing firefly luciferase, plus ATP; shares compounds with FLuc inh-1; 1,300 tested, 8.7% active; purified FLuc-C-HiBiT + ATP, HiBiT complementation luminescence; Potency, µM (doses to about 32.7 µM), inactives show top-dose activation (gain of signal), hits mostly activators; AID 1963319;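 further: signal reports ligand binding via conformational change of the enzyme rather than luciferase catalysis; % of control where 0% means no effect; nearly all actives have a fitted effect of over 55% in size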
FLuc inh-2: blocks firefly luciferase enzymatic activity. shares compounds with FLuc inh-1. purified FLuc-C-HiBiT enzyme, luciferin luminescence. Potency, µM (doses to about 32.7 µM), inactives show top-dose activity change, negative = inhibition, usual class: inhibitors. 1,300 tested, 42% active. AID 1963320; further: on the % scale 0 is the no-effect control and ±100 the full control effect; nearly all actives have a fitted effect of over 70% in size
* marks the source's active call; other numbers are inactive results; i = inactive; ? = inconclusive; · = not tested or not shown; [ ] = another dose, or the depositor's remark. This is a sample that favours compounds with a hit; in the whole collection about 10% have one here. Unless noted, the call rests on the fitted dose curve; in most records, active means well fitted curve in the direction sought with a large enough effect; inconclusive means small, poorly fitted or top-dose-only effect, or another doubt; inactive means no such curve, though single readings can be large; an effect the other way counts as inactive or inconclusive. Potency means the concentration at half of the fitted maximal effect.

SMILES	HEK293 tox	hNpr1 antagonist	GPT2 inhibitor	FLuc inh-1	3T3 cytotox	FLuc SDR -ATP	FLuc SDR ATP	FLuc inh-2
Cc1nc(CN2CCOc3c(O)cc(-c4nc5ccccc5s4)cc3C2)no1	?	-1%	0%	i	-23%	14%	7%	-11%
O=C(NC1CCCCCC1)c1nc2sccn2c1-c1ccncc1	?	·	4%[88.5 µM]	·	?	·	·	·
c1ccc(-c2noc(-c3ccc4ccccc4c3)n2)cc1	·	·	·	·	·	36%	?	0.7µM*
Cc1ccc(NC(=O)Nc2ccc(C)n(CC(=O)NCCC(C)C)c2=O)cc1	28µM*	?	3%	0.56µM*	35µM*	?	?	1.1µM*
COc1ccc(-c2nc(CC3CCN(C(=O)c4cc(C)n(C)n4)C3)no2)cc1 (stereo unspecified)	?	?	i	i	?	·	·	·
Cc1ccc(CN2CCc3nc(C4CC4)nc(-c4ccc(O)cc4)c3CC2)cc1	?	-2%	0%	i	?	·	·	·
Cc1cccc(NC(=O)N2CC3CN(C)CC(C2)O3)c1	4%	-13%	i	i	-5%	·	·	·
COc1cccc(-c2noc(COc3ccccc3Cl)n2)c1	·	·	·	·	·	14%	13%	?
Cn1c([C@H]2CCN(C3CCCCC3)C2)nc2ccccc21	?	-26%[70.6 µM]	-13%[88.5 µM]	7.1µM*	?	18%[65.7 µM]	12%[65.7 µM]	?
Cc1ccc(-n2ncc3c(N(C)C)ncnc32)cc1Cl	·	·	·	·	·	?	?	2.2µM*
Cc1cc(-c2cc3c(cn2)CN(Cc2nccn2C)CCN3)ccn1	·	·	·	·	·	18%[49.3 µM]	13%[49.3 µM]	?
Cc1ccc(C2Cn3nnc(C(=O)N4CCC(C(=O)NC5CC5)CC4)c3CO2)cc1 (stereo unspecified)	-5%	-3%	i	10µM*	-17%	12%	?	?
O=C(O)c1cccc(-c2noc(-c3ccccc3C(F)(F)F)n2)c1	·	·	·	·	·	25%	0.12µM*	0.062µM*
O=C(NCc1cccc(Cl)c1)c1ccc2nnc(-c3ccoc3)n2c1	-29%	·	i	·	?	·	·	·
Cc1cc(F)ccc1OC1(C(=O)O)CCN(c2ncnc3nc[nH]c23)CC1	i	4%	-11%	i	5%	10%	7%	3%
C[C@H]1CCCN1C(=O)c1nnc(CNc2ccc(C(=O)O)cc2)n1-c1ccccc1	-13%[172 µM]	0%[70.6 µM]	-8%[88.5 µM]	i	?	·	·	·
c1ccc(CNc2cc(-c3cc(N4CCCCC4)ncn3)c3cc[nH]c3n2)nc1	?	-2%	4%	7.9µM*	?	24%	12%	9.9µM*
CCOC(=O)C1CCCN(C(=O)c2nc3sccn3c2-c2cccc(OC)c2)C1 (stereo unspecified)	-25%	·	i	·	-14%	·	·	·
COCCCN(CCC(=O)NCCc1ccccc1)C(=O)c1cc(C)oc1C	?	-2%	3%	i	?	·	·	·
CN(C)c1cccc(C(=O)NC2CCN(c3cc(-c4ccccc4)[nH]n3)C2)c1 (stereo unspecified)	?	-26%	?	7.1µM*	?	13%	7.9µM*	7µM*
C/C=C/CN1C[C@@H](NC(=O)c2cccc(N(C)C)c2)C[C@H]1C(=O)NCC	-15%	7%	i	i	-10%	·	·	·
COc1cccc(C(=O)Nc2ccc(O)c(-c3nc4ccccc4s3)c2)c1	·	·	·	·	·	13%	8%	-8%
O=C(C1CCC1)N1c2ccccc2CC1c1noc(C2CCOCC2)n1 (stereo unspecified)	?	?	1%	1.8µM*	-15%	21%	19%	?
COc1ccc(-c2noc(-c3cccn3CC(=O)Nc3cccc(F)c3)n2)cc1F	7%	-15%	i	i	-1%	·	·	·
Cc1cc(NC(=O)c2ccc(CN3CC[C@H](O)C3)cc2)ccc1F	?	10µM*	2%[11.5 µM]	0.89µM*	?	?	?	2µM*
SMILES	HEK293 tox	hNpr1 antagonist	GPT2 inhibitor	FLuc inh-1	3T3 cytotox	FLuc SDR -ATP	FLuc SDR ATP	FLuc inh-2
Cc1ccccc1-c1[nH]nc2ncc(-c3cccnc3)nc12	?	-5%[70.6 µM]	?	i	?	·	·	·
COc1ccc(C(=O)NC2CCCN(c3cc(-c4ccc(Cl)cc4)[nH]n3)C2)cc1OC (stereo unspecified)	35µM*	-19%	i	4µM*	?	26%	14%	6.2µM*
CN1c2cc(C(=O)Nc3ccccc3)ccc2C(=O)N2CCCCC21 (stereo unspecified)	?	-20%	i	7.1µM*	-19%	17%	16%	?
CC(=O)Nc1cc(-c2nc3ccccc3s2)ccc1C	·	·	·	·	·	29%	20%	?
O=c1c2nc(OCc3ccccc3)ccc2ncn1Cc1ccccn1	-24%[172 µM]	1%[70.6 µM]	i	i	?	·	·	·
COc1ccc(NC(=O)[C@@H]2C[C@@H](c3cccc(C(F)(F)F)c3)N(C)C2)c(C)c1	?	-1%[70.6 µM]	3%[88.5 µM]	i	?	·	·	·
Cc1ccc(C2Cn3nnc(C(=O)N4CCN(C(=O)c5ccccc5F)CC4)c3CO2)cc1 (stereo unspecified)	?	?	i	i	-21%	·	·	·
CC(c1ccc(-c2cc(N3CCN(C)CC3)nc(N)n2)cc1)N1CCOCC1 (stereo unspecified)	?	1%	0%	i	-19%	·	·	·
Cc1ccc(CN2CC(Oc3ccccc3C(=O)NC3CC3)C2)cc1	?	-2%	4%	i	?	·	·	·
Cc1nn2c(c1-c1ccccc1-c1ccccc1)N(Cc1ccc(C(=O)O)s1)CCC2	?	2%[70.6 µM]	-11%[88.5 µM]	i	-9%[138 µM]	·	·	·
O=C(CCC[C@H]1NC[C@@H]2C[C@H]1CN(Cc1ccccc1)C2)NCCCN1CCCc2ccccc21	-3%	-1%	-28%	i	-3%	·	·	·
COC[C@@H]1[C@H](C(=O)NCc2ccccc2C)CCC(=O)N1C	i	·	5%	·	-6%	·	·	·
CCOc1ccc(C(=O)NC2CCCN(c3cc(-c4ccc(OC)cc4)[nH]n3)C2)cc1 (stereo unspecified)	?	-3%	-8%	?	-22%	·	·	·
CCC(=O)N1CCc2c(C(=O)Nc3ccc(C)cc3)cccc21	-23%	0%	3%	i	-24%	·	·	·
COc1cccc(C(=O)Nc2cc(C3CC3)nn2-c2ccccc2)c1	?	·	i	·	?	·	·	·
CN(c1ccc(NC(=O)Nc2ccc(OC(F)(F)F)cc2)cc1)c1ccnc(Nc2cccc(S(N)(=O)=O)c2)n1	·	·	·	·	·	16%	9%	2%
O=C(NC[C@H]1COCc2nc3cc(F)ccc3n21)c1ccc2c(c1)OCO2	-30%[172 µM]	-2%[70.6 µM]	-3%[88.5 µM]	?	?	·	·	·

Screening results as filed in PubChem BioAssay.
